B1: unnamed (peptide)
chain: RPVPPPPPMRTTTEG
B2: unnamed (peptide)
chain: QTMRQAPKRPDADVA

These binders were tested against AgAbp1 (assay: SPOT peptide array binding signal intensity (averaged, normalized) (arbitrary units (background-subtracted, floor 0; scale differs between SH3 domains)); higher = stronger binding of the SH3 domain to the peptide).
Method in brief: (§1)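 GST-SH3 fusions from four yeast species, purified on glutathione Sepharose, were incubated at 10 μg/ml overnight at 4°C on membranes of synthetic 15-mer peptides in which cysteines were replaced with serines. Binding signal is the normalized, background-subtracted spot intensity averaged over replicates, in domain-specific arbitrary units.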

Row | Binder | SPOT peptide array binding signal intensity
1 | B1 | 18
2 | B2 | 17

What follows are binders tested against AgBbc1 in the same assay as above.
Method in brief: as §1

Row | Binder | SPOT peptide array binding signal intensity
3 | B1 | 814
4 | B2 | 170

These binders were tested against AgBem1-D1 in the same assay as above.
Method in brief: as §1

Row | Binder | SPOT peptide array binding signal intensity
5 | B1 | 201
6 | B2 | 369

The binders below were run against AgBzz1-D1 in the same assay as above.
Method in brief: as §1

Row | Binder | SPOT peptide array binding signal intensity
7 | B1 | 156
8 | B2 | 11

Each binder was assayed against AgBzz1-D2 in the same assay as above.
Method in brief: as §1

Row | Binder | SPOT peptide array binding signal intensity
9 | B1 | 14.5
10 | B2 | 10

These binders were tested against AgCyk3 in the same assay as above.
Method in brief: as §1

Row | Binder | SPOT peptide array binding signal intensity
11 | B1 | 14
12 | B2 | ≤ 0

These binders were tested against AgFus1 in the same assay as above.
Method in brief: as §1

Row | Binder | SPOT peptide array binding signal intensity
13 | B1 | 63
14 | B2 | 728

What follows are binders tested against AgHof1 in the same assay as above.
Method in brief: as §1

Row | Binder | SPOT peptide array binding signal intensity
15 | B1 | 61.8
16 | B2 | 9

These binders were tested against AgHse1 in the same assay as above.
Method in brief: as §1

Row | Binder | SPOT peptide array binding signal intensity
17 | B1 | 144
18 | B2 | 132

Each binder was assayed against AgLsb1 in the same assay as above.
Method in brief: as §1

Row | Binder | SPOT peptide array binding signal intensity
19 | B1 | 303
20 | B2 | 48.8

What follows are binders tested against AgLsb4 in the same assay as above.
Method in brief: as §1

Row | Binder | SPOT peptide array binding signal intensity
21 | B1 | 1760
22 | B2 | 36

These binders were tested against AgMyo5 in the same assay as above.
Method in brief: as §1

Row | Binder | SPOT peptide array binding signal intensity
23 | B1 | 41.2
24 | B2 | 18.8

What follows are binders tested against AgNbp2 in the same assay as above.
Method in brief: as §1

Row | Binder | SPOT peptide array binding signal intensity
25 | B1 | 3100
26 | B2 | 2740

The binders below were run against AgRvs167 in the same assay as above.
Method in brief: as §1

Row | Binder | SPOT peptide array binding signal intensity
27 | B1 | 1050
28 | B2 | 20.3

What follows are binders tested against AgSho1 in the same assay as above.
Method in brief: as §1

Row | Binder | SPOT peptide array binding signal intensity
29 | B1 | 136
30 | B2 | 684

What follows are binders tested against AgSla1-D1-D2 in the same assay as above.
Method in brief: as §1

Row | Binder | SPOT peptide array binding signal intensity
31 | B1 | 1
32 | B2 | 9

Each binder was assayed against AgSla1-D3 in the same assay as above.
Method in brief: as §1

Row | Binder | SPOT peptide array binding signal intensity
33 | B1 | 108
34 | B2 | 14.8

The binders below were run against CaAbp1-D1 in the same assay as above.
Method in brief: as §1

Row | Binder | SPOT peptide array binding signal intensity
35 | B1 | 364
36 | B2 | 144

Each binder was assayed against CaAbp1-D2 in the same assay as above.
Method in brief: as §1

Row | Binder | SPOT peptide array binding signal intensity
37 | B1 | 60.5
38 | B2 | 292

Each binder was assayed against CaBbc1 in the same assay as above.
Method in brief: as §1

Row | Binder | SPOT peptide array binding signal intensity
39 | B1 | 553
40 | B2 | 942

The binders below were run against CaBem1-D1 in the same assay as above.
Method in brief: as §1

Row | Binder | SPOT peptide array binding signal intensity
41 | B1 | 166
42 | B2 | 565

What follows are binders tested against CaBzz1-D1 in the same assay as above.
Method in brief: as §1

Row | Binder | SPOT peptide array binding signal intensity
43 | B1 | 3990
44 | B2 | 458

Each binder was assayed against CaBzz1-D2 in the same assay as above.
Method in brief: as §1

Row | Binder | SPOT peptide array binding signal intensity
45 | B1 | 1260
46 | B2 | 286

What follows are binders tested against CaCyk3 in the same assay as above.
Method in brief: as §1

Row | Binder | SPOT peptide array binding signal intensity
47 | B1 | 387
48 | B2 | 35

Each binder was assayed against CaFus1 in the same assay as above.
Method in brief: as §1

Row | Binder | SPOT peptide array binding signal intensity
49 | B1 | 548
50 | B2 | 1110

What follows are binders tested against CaHof1 in the same assay as above.
Method in brief: as §1

Row | Binder | SPOT peptide array binding signal intensity
51 | B1 | 40
52 | B2 | 1

Each binder was assayed against CaHse1 in the same assay as above.
Method in brief: as §1

Row | Binder | SPOT peptide array binding signal intensity
53 | B1 | 405
54 | B2 | 146

These binders were tested against CaLsb1 in the same assay as above.
Method in brief: as §1

Row | Binder | SPOT peptide array binding signal intensity
55 | B1 | 1
56 | B2 | 18.2

Each binder was assayed against CaLsb4 in the same assay as above.
Method in brief: as §1

Row | Binder | SPOT peptide array binding signal intensity
57 | B1 | 2480
58 | B2 | 910

What follows are binders tested against CaMyo5 in the same assay as above.
Method in brief: as §1

Row | Binder | SPOT peptide array binding signal intensity
59 | B1 | 54
60 | B2 | 56.2

These binders were tested against CaNbp2 in the same assay as above.
Method in brief: as §1

Row | Binder | SPOT peptide array binding signal intensity
61 | B1 | 1490

The binders below were run against CaRvs167 in the same assay as above.
Method in brief: as §1

Row | Binder | SPOT peptide array binding signal intensity
62 | B1 | 1460

What follows are binders tested against CaRvs167-3 in the same assay as above.
Method in brief: as §1

Row | Binder | SPOT peptide array binding signal intensity
63 | B1 | 0.75

What follows are binders tested against CaSho1 in the same assay as above.
Method in brief: as §1

Row | Binder | SPOT peptide array binding signal intensity
64 | B1 | 650

What follows are binders tested against CaSla1-D1-D2 in the same assay as above.
Method in brief: as §1

Row | Binder | SPOT peptide array binding signal intensity
65 | B1 | 1590

Each binder was assayed against CaSla1-D3 in the same assay as above.
Method in brief: as §1

Row | Binder | SPOT peptide array binding signal intensity
66 | B1 | 928

Each binder was assayed against ScAbp1 in the same assay as above.
Method in brief: as §1

Row | Binder | SPOT peptide array binding signal intensity
67 | B1 | 21

What follows are binders tested against ScBbc1 in the same assay as above.
Method in brief: as §1

Row | Binder | SPOT peptide array binding signal intensity
68 | B1 | 64.8

The binders below were run against ScBem1-D1 in the same assay as above.
Method in brief: as §1

Row | Binder | SPOT peptide array binding signal intensity
69 | B1 | ≤ 0

The binders below were run against ScBzz1-D1 in the same assay as above.
Method in brief: as §1

Row | Binder | SPOT peptide array binding signal intensity
70 | B1 | 177

The binders below were run against ScBzz1-D2 in the same assay as above.
Method in brief: as §1

Row | Binder | SPOT peptide array binding signal intensity
71 | B1 | 14.5

What follows are binders tested against ScCyk3 in the same assay as above.
Method in brief: as §1

Row | Binder | SPOT peptide array binding signal intensity
72 | B1 | 8.5

What follows are binders tested against ScFus1 in the same assay as above.
Method in brief: as §1

Row | Binder | SPOT peptide array binding signal intensity
73 | B1 | 180

Each binder was assayed against ScHof1 in the same assay as above.
Method in brief: as §1

Row | Binder | SPOT peptide array binding signal intensity
74 | B1 | 46.2

Each binder was assayed against ScHse1 in the same assay as above.
Method in brief: as §1

Row | Binder | SPOT peptide array binding signal intensity
75 | B1 | 63

These binders were tested against ScLsb1 in the same assay as above.
Method in brief: as §1

Row | Binder | SPOT peptide array binding signal intensity
76 | B1 | 180

The binders below were run against ScLsb2 in the same assay as above.
Method in brief: as §1

Row | Binder | SPOT peptide array binding signal intensity
77 | B1 | 434

What follows are binders tested against ScLsb3 in the same assay as above.
Method in brief: as §1

Row | Binder | SPOT peptide array binding signal intensity
78 | B1 | 4080

Each binder was assayed against ScLsb4 in the same assay as above.
Method in brief: as §1

Row | Binder | SPOT peptide array binding signal intensity
79 | B1 | 3130

The binders below were run against ScMyo3 in the same assay as above.
Method in brief: as §1

Row | Binder | SPOT peptide array binding signal intensity
80 | B1 | 569

Each binder was assayed against ScMyo5 in the same assay as above.
Method in brief: as §1

Row | Binder | SPOT peptide array binding signal intensity
81 | B1 | 239

What follows are binders tested against ScNbp2 in the same assay as above.
Method in brief: as §1

Row | Binder | SPOT peptide array binding signal intensity
82 | B1 | 4580

What follows are binders tested against ScPex13 in the same assay as above.
Method in brief: as §1

Row | Binder | SPOT peptide array binding signal intensity
83 | B1 | 1500

What follows are binders tested against ScRvs167 in the same assay as above.
Method in brief: as §1

Row | Binder | SPOT peptide array binding signal intensity
84 | B1 | 3300

Each binder was assayed against ScSho1 in the same assay as above.
Method in brief: as §1

Row | Binder | SPOT peptide array binding signal intensity
85 | B1 | 616

These binders were tested against ScSla1-D1-D2 in the same assay as above.
Method in brief: as §1

Row | Binder | SPOT peptide array binding signal intensity
86 | B1 | 1870

The binders below were run against ScSla1-D3 in the same assay as above.
Method in brief: as §1

Row | Binder | SPOT peptide array binding signal intensity
87 | B1 | 222

What follows are binders tested against SpAbp1-D1 in the same assay as above.
Method in brief: as §1

Row | Binder | SPOT peptide array binding signal intensity
88 | B1 | 95.5

Each binder was assayed against SpBbc1 in the same assay as above.
Method in brief: as §1

Row | Binder | SPOT peptide array binding signal intensity
89 | B1 | 40.5

The binders below were run against SpBzz1-D1 in the same assay as above.
Method in brief: as §1

Row | Binder | SPOT peptide array binding signal intensity
90 | B1 | 1370

Each binder was assayed against SpBzz1-D2 in the same assay as above.
Method in brief: as §1

Row | Binder | SPOT peptide array binding signal intensity
91 | B1 | 88

The binders below were run against SpCyk3 in the same assay as above.
Method in brief: as §1

Row | Binder | SPOT peptide array binding signal intensity
92 | B1 | 112

What follows are binders tested against SpHof1 in the same assay as above.
Method in brief: as §1

Row | Binder | SPOT peptide array binding signal intensity
93 | B1 | 111

These binders were tested against SpHof1-2 in the same assay as above.
Method in brief: as §1

Row | Binder | SPOT peptide array binding signal intensity
94 | B1 | 110

These binders were tested against SpHof1-3 in the same assay as above.
Method in brief: as §1

Row | Binder | SPOT peptide array binding signal intensity
95 | B1 | 966

What follows are binders tested against SpHse1 in the same assay as above.
Method in brief: as §1

Row | Binder | SPOT peptide array binding signal intensity
96 | B1 | 147

These binders were tested against SpLsb1 in the same assay as above.
Method in brief: as §1

Row | Binder | SPOT peptide array binding signal intensity
97 | B1 | 161

The binders below were run against SpLsb4 in the same assay as above.
Method in brief: as §1

Row | Binder | SPOT peptide array binding signal intensity
98 | B1 | 4570

The binders below were run against SpMyo1 in the same assay as above.
Method in brief: as §1

Row | Binder | SPOT peptide array binding signal intensity
99 | B1 | 333

These binders were tested against SpNbp2 in the same assay as above.
Method in brief: as §1

Row | Binder | SPOT peptide array binding signal intensity
100 | B1 | 191

What follows are binders tested against SpPex13 in the same assay as above.
Method in brief: as §1

Row | Binder | SPOT peptide array binding signal intensity
101 | B1 | 150

What follows are binders tested against SpRvs167 in the same assay as above.
Method in brief: as §1

Row | Binder | SPOT peptide array binding signal intensity
102 | B1 | 2150

What follows are binders tested against SpSla1-D1-D2 in the same assay as above.
Method in brief: as §1

Row | Binder | SPOT peptide array binding signal intensity
103 | B1 | 86

Each binder was assayed against SpSla1-D3 in the same assay as above.
Method in brief: as §1

Row | Binder | SPOT peptide array binding signal intensity
104 | B1 | 33.5

Source: the supplement of paper PMC4466140
